Activity calls are given as the source filed them. How the source made its calls: active means hit-call score of the fitted dose curve at least 0.9, where 1 is the maximum; inactive means score below 0.9.

The nature of experiment [1]: BSK_3C_SRB: Viability Assessment in the BioMAP Diversity Plus: 3C Assay (AID 2283023).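 Further: cells read 24 h after compound dosing; fitted both ways against DMSO so a hit may be signal rise or drop.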 The note with it: primary human endothelial cells (HUVEC). Put shortly: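 Absorbance at 560 nm of sulforhodamine B-stained (0.1%) total protein served as a cytotoxicity readout in human umbilical vein endothelial cells, 24 h after chemical treatment. Signal was fitted bidirectionally relative to DMSO.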

Read-out in experiment [2]: Matrix Metallopeptidase 1 (MMP1), MMP1 (gene 4312)
Briefly: BSK_BE3C_MMP1: BioMAP Diversity Plus: BE3C Assay for Matrix Metallopeptidase 1 (MMP1) Biomarker Activity (AID 2283024). The note with it: primary human bronchial epithelial cells; actives raise or lower the signal. Put shortly:
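In this multiplexed primary-cell system, human bronchial epithelium received chemicals for 24 h before an ELISA for MMP1. Values reflect bidirectional fits normalised to the DMSO baseline.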

A short description of experiment [3]: BSK_3C_Vis: BioMAP Diversity Plus: 3C Assay for Morphology Visualization (AID 2283025).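 Further: fitted both ways so gain or loss versus DMSO counts.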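 On AC50: light microscopy image of cell morphology used as background control.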 The note with it: primary human endothelial cells (HUVEC). Put shortly: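 Light-microscopy morphology readout, 24 h exposure, human primary umbilical vein endothelium; analysed relative to DMSO with bidirectional fitting.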
Read-out in experiment [4]: Pselectin, SELP (gene 6403)
As to the kind of experiment: BSK_4H_Pselectin: BioMAP Diversity Plus: 4H Assay for Pselectin Biomarker Activity (AID 2283026). The note with it: primary human endothelial cells (HUVEC); actives raise or lower the signal. Put shortly:
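Bidirectional fits against DMSO gave the endpoint. Cells: primary human umbilical vein endothelium, chemical-treated for 24 h before ELISA detection of P-selectin.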

A short description of experiment [5]: BSK_BE3C_SRB: Viability Assessment in the BioMAP Diversity Plus: BE3C Assay (AID 2283028).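 On AC50: fitted both ways so AC50 may mark signal gain or loss versus DMSO.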 The note with it: primary human bronchial epithelial cells. Put shortly: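 Cells (human bronchial epithelial, primary) are treated with chemicals, and after 24 h the parallel cultures are fixed in 10% TCA. These are then stained with 0.1% SRB and read at 560 nm. Gain or loss of signal is fitted relative to DMSO.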

Read-out in experiment [6]: Thrombomodulin, THBD (gene 7056)
As to the kind of experiment: BSK_3C_Thrombomodulin: BioMAP Diversity Plus: 3C Assay for Thrombomodulin Biomarker Activity (AID 2283029). The note with it: primary human endothelial cells (HUVEC); actives raise or lower the signal. In a few lines:
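In a multiplexed primary-cell system, human umbilical vein endothelium received chemical and was assayed 24 h later for thrombomodulin by ELISA. Parallel cultures were SRB-stained (0.1% SRB after 10% TCA fixation, read at 560 nm) to flag cytotoxicity.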

Read-out in experiment [7]: Urokinase-type plasminogen activator receptor (uPAR), PLAUR (gene 5329)
Briefly: BSK_4H_uPAR: BioMAP Diversity Plus: 4H Assay for Urokinase-type plasminogen activator receptor (uPAR) Biomarker Activity (AID 2283030). The note with it: primary human endothelial cells (HUVEC); actives raise or lower the signal. Put shortly: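 Cell-surface uPAR ELISA signal, measured 24 h after dosing human umbilical vein endothelial cells, was analyzed with bidirectional fitting relative to DMSO. Parallel SRB staining of total protein tracked overt cytotoxicity.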

Read-out in experiment [8]: Vascular endothelial growth factor receptor 2 (Homo sapiens) (UniProt P35968)
Briefly: BSK_4H_VEGFRII: BioMAP Diversity Plus: 4H Assay for Vascular endothelial growth factor receptor 2 (VEGFR2) Biomarker Activity (AID 2283031).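 On AC50: cell-surface VEGFR2 protein level quantified by ELISA.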 The note with it: primary human endothelial cells (HUVEC); actives raise or lower the signal. In a few lines: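 ELISA read-out of VEGFRII in primary human umbilical vein endothelium, taken 24 h after chemical treatment. Responses are expressed relative to DMSO, with bidirectional fitting.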

Read-out in experiment [9]: Human Leukocyte Antigen - DR isotype (HLADR), HLA-DRA (gene 3122)
Briefly: BSK_BE3C_HLADR: BioMAP Diversity Plus: BE3C Assay for Human Leukocyte Antigen - DR isotype (HLADR) Biomarker Activity (AID 2283032). The note with it: primary human bronchial epithelial cells; actives raise or lower the signal. Put shortly: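 BioMAP BE3C format: human bronchial epithelium, 24 h compound treatment, ELISA detection of HLA-DR, with bidirectional analysis relative to DMSO.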

Read-out in experiment [10]: Vascular cell adhesion molecule 1 (VCAM1), VCAM1 (gene 7412)
As to the kind of experiment: BSK_4H_VCAM1: BioMAP Diversity Plus: 4H Assay for Vascular cell adhesion molecule 1 (VCAM1) Biomarker Activity (AID 2283033).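 On outcome: cell-surface VCAM-1 protein measured by ELISA.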 The note with it: primary human endothelial cells (HUVEC); actives raise or lower the signal. Put shortly: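 In this human endothelial (HUVEC) system, biomarker ELISA was run 24 h after compound addition, and total protein in parallel wells was assessed by SRB at 560 nm; DMSO served as negative control.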

Read-out in experiment [11]: Interferon-gamma inducible Protein 10 (IP10), CXCL10 (gene 3627)
As to the kind of experiment: BSK_BE3C_IP10: BioMAP Diversity Plus: BE3C Assay for Interferon-gamma inducible Protein 10 (IP10) Biomarker Activity (AID 2283034). The note with it: primary human bronchial epithelial cells; actives raise or lower the signal. Put shortly:
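BE3C cells (human bronchial epithelial, primary); 24 h exposure; ELISA for IP-10; DMSO-referenced bidirectional fit.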

Read-out in experiment [12]: Monokine induced gamma interferon (MIG), CXCL9 (gene 4283)
Briefly: BSK_BE3C_MIG: BioMAP Diversity Plus: BE3C Assay for Monokine induced gamma interferon (MIG) Biomarker Activity (AID 2283035).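 On outcome: MIG protein measured by ELISA in BE3C cultures after 24 h of dosing.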 The note with it: primary human bronchial epithelial cells; actives raise or lower the signal. Put shortly: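 hu bronchial epithelial 1° cells, 24 h cpd; MIG by ELISA; bidirectional fit, DMSO = baseline.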

Read-out in experiment [13]: Transforming growth factor beta 1 (TGFb1), TGFB1 (gene 7040)
Briefly: BSK_BE3C_TGFb1: BioMAP Diversity Plus: BE3C Assay for Transforming growth factor beta 1 (TGFb1) Biomarker Activity (AID 2283036;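 on outcome: TGF-b1 protein level measured by ELISA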). The note with it: primary human bronchial epithelial cells; actives raise or lower the signal. Put shortly: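 TGF-b1 measured via ELISA, 24 h after chemical dosing of human bronchial epithelial cells (BE3C). Overt cytotoxicity assessed in parallel by SRB (0.1%, TCA-fixed, 560 nm); analysis bidirectional relative to DMSO.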

Read-out in experiment [14]: Plasminogen activator inhibitor-1 (PAI1), SERPINE1 (gene 5054)
Briefly: BSK_BE3C_PAI1: BioMAP Diversity Plus: BE3C Assay for Plasminogen activator inhibitor-1 (PAI1) Biomarker Activity (AID 2283037). The note with it: primary human bronchial epithelial cells; actives raise or lower the signal. In a few lines:
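In this multiplexed primary-cell system, bronchial epithelial cells receive test chemical and are sampled at 24 h. PAI-1 is read by ELISA, with DMSO serving as negative control for bidirectional fitting.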

Read-out in experiment [15]: urokinase plasminogen activator (uPA), PLAU (gene 5328)
As to the kind of experiment: BSK_BE3C_uPA: BioMAP Diversity Plus: BE3C Assay for urokinase plasminogen activator (uPA) Biomarker Activity (AID 2283038).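 On outcome: uPA protein level quantified by ELISA in cell cultures; uPA read one day after compound addition.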 The note with it: primary human bronchial epithelial cells; actives raise or lower the signal. Put shortly: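 Bronchial epithelial cells (human, primary); chemical 24 h; uPA by ELISA; bidirectional fit vs DMSO. SRB (0.1%, after 10% TCA fixation, 560 nm) in parallel cultures for cytotoxicity.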

Read-out in experiment [16]: Urokinase-type plasminogen activator receptor (uPAR), PLAUR (gene 5329)
Briefly: BSK_BE3C_uPAR: BioMAP Diversity Plus: BE3C Assay for Urokinase-type plasminogen activator receptor (uPAR) Biomarker Activity (AID 2283039).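 On outcome: cells exposed to compound for one day before measurement.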 The note with it: primary human bronchial epithelial cells; actives raise or lower the signal. In a few lines: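 Chemically treated human bronchial epithelial cells (lung primary) are assayed for uPAR by ELISA after 24 h, with data fitted in both directions using DMSO as negative control.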

Read-out in experiment [17]: Interleukin-6 (IL6), IL6 (gene 3569)
Briefly: BSK_CASM3C_IL6: BioMAP Diversity Plus: CASM3C Assay for Interleukin-6 (IL6) Biomarker Activity for (AID 2283040). The note with it: primary human coronary artery smooth muscle cells; actives raise or lower the signal.

Read-out in experiment [18]: Tissue plasminogen activator (tPA), PLAT (gene 5327)
Briefly: BSK_BE3C_tPA: BioMAP Diversity Plus: BE3C Assay for Tissue plasminogen activator (tPA) Biomarker Activity (AID 2283041).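 On outcome: tPA level quantified by ELISA one day after compound addition.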 The note with it: primary human bronchial epithelial cells; actives raise or lower the signal. In a few lines:
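Using human lung primary bronchial epithelial cells, tPA was measured by ELISA 24 h after dosing; data fitted relative to DMSO.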

Experiment [19] is described as follows: BSK_4H_SRB: Viability Assessment in the BioMAP Diversity Plus: 4H Assay (AID 2283027).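 Further: cells exposed to compound for 24 h before staining.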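 On AC50: curves fitted both ways versus DMSO so AC50 may be loss or gain.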 The note with it: primary human endothelial cells (HUVEC). In a few lines: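 Cytotoxicity readout: sulforhodamine B (0.1%) staining of total protein after 10% TCA fixation, measured at 560 nm in human umbilical vein endothelium at 24 h. DMSO set the baseline; fitting was bidirectional.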

Regarding `CCCCC(CC)COC(=O)CCCCCCCCC(=O)OCC(CC)CCCC` (centres undefined), the outcome in experiment [1], in experiment [2], in [3], in experiment [4], in [5] and in experiment [6] was inactive. Moreover, the result in experiment [7], in [8], in experiment [9], in experiment [10], in [11] and in [12] was inactive. Also, the result in experiment [13], in experiment [14], in [15], in experiment [16], in experiment [17] and in experiment [18] was inactive.

`CC(=O)c1ccc2c(c1)[C@H](NC(=O)c1ccc(F)cc1)[C@@H](O)C(C)(C)O2`: the result in experiment [1], in [2], in experiment [3], in [4], in [19] and in experiment [5] was inactive. Further, the result in [6], in [7], in experiment [8], in [9], in experiment [10] and in [11] was inactive. The outcome in experiment [12], in [13], in [14], in [15], in experiment [16] and in [17] was inactive. The outcome in experiment [18] was inactive.

For the molecule `CCOC(=O)COc1ccc2c(c1)CC(NCC(O)c1cccc(Cl)c1)CC2` (centres undefined), the half-maximal activity concentration (AC50) in experiment [1] is 26.7 µM (active); in [3], 34.2 µM (active); in experiment [4], 29.8 µM (active); in experiment [19] it was 28.1 µM (active); in [7] it was 28.7 µM (active); in experiment [8], 34.5 µM (active). Besides, the AC50 is 30.3 µM (active) in [9]; 30 µM (active) in [10]; 30.3 µM (active) in experiment [11]; 29 µM (active) in [13]; 31.2 µM (active) in [15]. In addition, the result in experiment [2], in experiment [5], in experiment [6], in experiment [12], in [14] and in [16] was inactive. Further, the result in experiment [17] and in experiment [18] was inactive.

On to `Nc1ccc(Nc2ccccc2)cc1`, for which the result in [1], in experiment [3], in experiment [5], in [6], in [8] and in [9] was inactive. The outcome in [11], in experiment [12], in experiment [13], in [14], in experiment [15] and in [16] was inactive. In [17], the outcome was inactive. Also, the AC50 in experiment [2] is 8.67 µM (active); in experiment [4], 3.97 µM (active); in [10], 3.97 µM (active).

In the case of `CNS(=O)(=O)c1cc(C(=O)N2CCC(CCN3C4CCC3CC(n3c(C)nc5ccccc53)C4)(c3cccc(F)c3)CC2)c(Cl)cc1F` (centres undefined), the AC50 in experiment [1] is 20.6 µM (active); in [2], 20 µM (active); in experiment [3], 15.2 µM (active); in experiment [19], 11.8 µM (active); in [7], 0.148 µM (active); in [17], 5.62 µM (active). Also, the outcome in experiment [5], in experiment [6], in experiment [8], in [9], in experiment [10] and in experiment [11] was inactive. For the same molecule, the outcome in [12], in [13], in experiment [14], in [15], in experiment [16] and in experiment [18] was inactive.

Turning to `O=C1CCC(N2C(=O)c3ccccc3C2=O)C(=O)N1` (centres undefined), the result in experiment [1], in experiment [2], in experiment [3], in experiment [5], in experiment [6] and in experiment [7] was inactive. In addition, the result in [8], in experiment [9], in experiment [10], in experiment [11], in [12] and in experiment [13] was inactive. Besides, the outcome in experiment [14], in experiment [15], in [16], in [17] and in experiment [18] was inactive.

Take `CCc1cc(SCc2sc(-c3ccc(C(F)(F)F)cc3)nc2CN2CCN(c3ccc(OC)cc3)CC2)ccc1OCC(=O)O`: the AC50 in experiment [1] is 5.75 µM (active); in experiment [2], 9.73 µM (active); in experiment [3], 14.5 µM (active); in experiment [5], 5.19 µM (active); in experiment [6], 37 µM (active); in [7] it was 16 µM (active). Further, the AC50 in experiment [8] was 4.8 µM (active); in experiment [9], 5.41 µM (active); in experiment [10], 10 µM (active); in experiment [11], 3.2 µM (active); in experiment [12] it was 5.52 µM (active); in experiment [13], 5.17 µM (active). The AC50 in [14] is 3.07 µM (active); in experiment [15], 5.31 µM (active); in experiment [16], 5.38 µM (active); in experiment [17] it was 20 µM (active); in [18], 5.23 µM (active).

The values above are taken from PubChem BioAssay (EPA / NIEHS).
